Laboratory results taken from PubChem BioAssay AID1159580 (chemical genetic matrix, 2015).
“And” between values parts separate entries of the source, which are not always exact repeats. Identical values can stand only once. The campaign covered roughly 5,500 compounds. About 2,000 (36%) were called active. Inconclusive results (about 18%) are left out. No stated cut-off is given here; in the data, active means normalized growth mostly below about 0.91 (no sharp cut-off); inconclusive means no clear call, values can overlap the other calls; inactive means mostly above about 0.92. The list shows a part of the results.

Assay: chemical genetic growth profiling, strain panel (AID 1159580);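 further: tested at 20 µM; growth read once vehicle control cultures reached saturation at 30 °C; 1 = growth at the plate median or of vehicle wells; lower values mean less growth of the strain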
Conditions: growth OD
[1] = S. cerevisiae deletion strains, locus YAR019C, strain CDC15, hits give low values
[2] = S. cerevisiae deletion strains, locus YBL105C, strain PKC1, hits give low values
[3] = S. cerevisiae deletion strains, locus YBR135W, strain CKS1, hits give low values
[4] = S. cerevisiae deletion strains, locus YBR136W, strain MEC1, hits give low values
[5] = S. cerevisiae deletion strains, locus YBR160W, strain CDC28, hits give low values
[6] = S. cerevisiae deletion strains, locus YDL017W, strain CDC7, hits give low values
[7] = S. cerevisiae deletion strains, locus YDL028C, strain MPS1, hits give low values
[8] = S. cerevisiae deletion strains, locus YDL101C, strain DUN1, hits give low values
[9] = S. cerevisiae deletion strains, locus YDL108W, strain KIN28, hits give low values
[10] = S. cerevisiae deletion strains, locus YDL132W, strain cdc53, hits give low values
[11] = S. cerevisiae deletion strains, locus YDL214C, strain PRR2, hits give low values
[12] = S. cerevisiae deletion strains, locus YDR052C, strain DBF4, hits give low values
[13] = S. cerevisiae deletion strains, locus YDR054C, strain cdc34, hits give low values
[14] = S. cerevisiae deletion strains, locus YDR477W, strain SNF1, hits give low values
[15] = S. cerevisiae deletion strains, locus YER123W, strain YCK3, hits give low values
[16] = S. cerevisiae deletion strains, locus YER133W, strain GLC7, hits give low values
[17] = S. cerevisiae deletion strains, locus YFL009W, strain cdc4, hits give low values
[18] = S. cerevisiae deletion strains, locus YFL029C, strain CAK1, hits give low values
[19] = S. cerevisiae deletion strains, locus YFR003C, strain YPI1, hits give low values
[20] = S. cerevisiae deletion strains, locus YFR019W, strain FAB1, hits give low values
[21] = S. cerevisiae deletion strains, locus YFR028C, strain CDC14, hits give low values
[22] = S. cerevisiae deletion strains, locus YGR040W, strain KSS1, hits give low values
[23] = S. cerevisiae deletion strains, locus YGR052W, strain FMP48, hits give low values
[24] = S. cerevisiae deletion strains, locus YGR092W, strain DBF2, hits give low values
[25] = S. cerevisiae deletion strains, locus YHR030C, strain SLT2, hits give low values
[26] = S. cerevisiae deletion strains, locus YHR079C, strain IRE1, hits give low values
[27] = S. cerevisiae deletion strains, locus YHR082C, strain KSP1, hits give low values
[28] = S. cerevisiae deletion strains, locus YHR205W, strain SCH9, hits give low values
[29] = S. cerevisiae deletion strains, locus YIL147C, strain SLN1, hits give low values
[30] = S. cerevisiae deletion strains, locus YJL095W, strain BCK1, hits give low values
[31] = S. cerevisiae deletion strains, locus YJL128C, strain PBS2, hits give low values
[32] = S. cerevisiae deletion strains, locus YJL157C, strain FAR1, hits give low values
[33] = S. cerevisiae deletion strains, locus YJR016C, strain ILV3, hits give low values
[34] = S. cerevisiae deletion strains, locus YJR066W, strain TOR1 (second series), hits give low values
[35] = S. cerevisiae deletion strains, locus YJR066W, strain TOR1, hits give low values
[36] = S. cerevisiae deletion strains, locus YKL048C, strain ELM1, hits give low values
[37] = S. cerevisiae deletion strains, locus YKL067W, strain YNK1, hits give low values
[38] = S. cerevisiae deletion strains, locus YKL101W, strain HSL1, hits give low values
[39] = S. cerevisiae deletion strains, locus YKL193C, strain SDS22, hits give low values
[40] = S. cerevisiae deletion strains, locus YKL203C, strain TOR2, hits give low values
[41] = S. cerevisiae deletion strains, locus YLR113W, strain HOG1, hits give low values
[42] = S. cerevisiae deletion strains, locus YLR133W, strain CKI1, hits give low values
[43] = S. cerevisiae deletion strains, locus YLR403W, strain SFP1, hits give low values
[44] = S. cerevisiae deletion strains, locus YML070W, strain DAK1, hits give low values
[45] = S. cerevisiae deletion strains, locus YMR001C, strain CDC5, hits give low values
[46] = S. cerevisiae deletion strains, locus YMR205C, strain PFK2 (second series), hits give low values
[47] = S. cerevisiae deletion strains, locus YMR277W, strain FCP1, hits give low values
[48] = S. cerevisiae deletion strains, locus YNL006W, strain LST8, hits give low values
[49] = S. cerevisiae deletion strains, locus YNL020C, strain ARK1, hits give low values
[50] = S. cerevisiae deletion strains, locus YNL161W, strain CBK1, hits give low values
[51] = S. cerevisiae deletion strains, locus YNL183C, strain NPR1, hits give low values
[52] = S. cerevisiae deletion strains, locus YNL207W, strain RIO2, hits give low values
[53] = S. cerevisiae deletion strains, locus YNL222W, strain SSU72, hits give low values
[54] = S. cerevisiae deletion strains, locus YNL307C, strain MCK1 (second series), hits give low values
[55] = S. cerevisiae deletion strains, locus YOL078W, strain AVO1, hits give low values
[56] = S. cerevisiae deletion strains, locus YOL136C, strain PFK27, hits give low values
[57] = S. cerevisiae deletion strains, locus YOR061W, strain CKA2, hits give low values
[58] = S. cerevisiae deletion strains, locus YOR119C, strain RIO1, hits give low values
[59] = S. cerevisiae deletion strains, locus YOR231W, strain MKK1, hits give low values
[60] = S. cerevisiae deletion strains, locus YOR329C, strain SCD5, hits give low values
[61] = S. cerevisiae deletion strains, locus YPL031C, strain PHO85, hits give low values
[62] = S. cerevisiae deletion strains, locus YPL153C, strain RAD53, hits give low values
[63] = S. cerevisiae deletion strains, locus YPL204W, strain HRR25, hits give low values
[64] = S. cerevisiae deletion strains, locus YPL209C, strain IPL1, hits give low values
[65] = S. cerevisiae deletion strains, locus YPL256C, strain CLN2, hits give low values
[66] = S. cerevisiae deletion strains, locus YPR025C, strain CCL1, hits give low values
[67] = S. cerevisiae deletion strains, locus YPR106W, strain ISR1, hits give low values
[68] = S. cerevisiae deletion strains, locus YPR111W, strain DBF20, hits give low values
[69] = S. cerevisiae deletion strains, strain NNK1, hits give low values
[70] = S. cerevisiae deletion strains, strain TSCII, hits give low values

Measured: normalized growth

C=CCOc1ccc(/C=C/[N+](=O)[O-])cc1
active: [1] 0.0985 | [2] 0.0881 | [3] 0.0822 | [4] 0.095 | [5] 0.0851 | [6] 0.0853 | [7] 0.0971 | [8] 0.108 | [9] 0.1 | [10] 0.0933 | [11] 0.0888 | [12] 0.0837 | [13] 0.0953 | [14] 0.104 | [15] 0.105 | [16] 0.096 | [17] 0.0895 | [18] 0.094 | [19] 0.0875 | [20] 0.0967 | [21] 0.0822 | [22] 0.0972 | [23] 0.116 | [24] 0.106 | [25] 0.12 | [26] 0.118 | [27] 0.124 | [28] 0.00436 | [29] 0.116 | [30] 0.124 | [31] 0.154 | [32] 0.0842 | [33] 0.0828 | [34] 0.0922 | [35] 0.118 | [36] 0.107 | [37] 0.0924 | [38] 0.0997 | [39] 0.0826 | [40] 0.104 | [41] 0.147 | [42] 0.102 | [43] -0.00907 | [44] 0.0908 | [45] 0.0861 | [46] 0.095 | [47] 0.0876 | [48] 0.0846 | [49] 0.0937 | [50] 0.0814 | [51] 0.127 | [52] 0.0904 | [53] 0.0824 | [54] 0.102 | [55] 0.083 | [56] 0.0949 | [57] 0.0943 | [58] 0.112 | [59] 0.109 | [60] 0.0843 | [61] 0.102 | [62] 0.0983 | [63] 0.0984 | [64] 0.0828 | [65] 0.134 | [66] 0.0851 | [67] 0.0928 | [68] 0.154 | [69] 0.1 | [70] 0.0928

O=[N+]([O-])/C=C/c1ccsc1
active: S. cerevisiae deletion strains, locus YAL013W, strain DEP1, hits give low values 0.0965 | [1] 0.0973 | [2] 0.088 | [3] 0.0811 | [4] 0.0958 | [5] 0.0863 | S. cerevisiae deletion strains, locus YBR229C, strain ROT2, hits give low values 0.0538 | S. cerevisiae deletion strains, locus YCL061C, strain MRC1, hits give low values 0.0534 | [6] 0.0862 | [7] 0.108 | [8] 0.0979 and 0.0659 | [9] 0.1 | [10] 0.0899 | [11] 0.0917 | [12] 0.0918 | [13] 0.0966 | S. cerevisiae deletion strains, locus YDR150W, strain NUM1, hits give low values 0.319 | S. cerevisiae deletion strains, locus YDR226W, strain ADK1, hits give low values 0.377 | [14] 0.0976 | S. cerevisiae deletion strains, locus YEL061C, strain CIN8, hits give low values 0.0749 | [15] 0.0988 | [16] 0.0944 | [17] 0.09 | [18] 0.0924 | [19] 0.126 | [20] 0.0932 | [21] 0.0832 | [22] 0.102 | [23] 0.105 | S. cerevisiae deletion strains, locus YGR078C, strain PAC10, hits give low values 0.0512 | [24] 0.101 | [25] 0.086 and 0.114 | [26] 0.115 | [27] 0.122 | S. cerevisiae deletion strains, locus YHR087W, strain rtc3, hits give low values 0.0574 | [28] 0.014 | [29] 0.266 | [30] 0.104 | [31] 0.0942 | [32] 0.0861 | S. cerevisiae deletion strains, locus YJL187C, strain SWE1, hits give low values 0.0512 | [33] 0.0858 | S. cerevisiae deletion strains, locus YJR043C, strain POL32, hits give low values 0.0674 | [34] 0.0922 | [35] 0.121 | S. cerevisiae deletion strains, locus YJR075W, strain HOC1, hits give low values 0.072 | [36] 0.109 | [37] 0.0882 | [38] 0.0953 | S. cerevisiae deletion strains, locus YKL190W, strain CNB1, hits give low values 0.0559 | [39] 0.0818 | [40] 0.102 | S. cerevisiae deletion strains, locus YLR039C, strain RIC1, hits give low values 0.0823 | S. cerevisiae deletion strains, locus YLR058C, strain SHM2 (second series), hits give low values 0.0499 | S. cerevisiae deletion strains, locus YLR085C, strain ARP6, hits give low values 0.0726 | [41] 0.133 | [42] 0.107 | S. cerevisiae deletion strains, locus YLR262C, strain YPT6, hits give low values 0.074 | [43] 0.0115 | [44] 0.0892 | S. cerevisiae deletion strains, locus YML094W, strain GIM5, hits give low values 0.0766 | [45] 0.0846 | [46] 0.0874 | S. cerevisiae deletion strains, locus YMR219W, strain ESC1, hits give low values 0.0511 | S. cerevisiae deletion strains, locus YMR263W, strain SAP30, hits give low values 0.0973 | [47] 0.0872 | [48] 0.0854 | [49] 0.0962 | S. cerevisiae deletion strains, locus YNL153C, strain GIM3, hits give low values 0.0541 | [50] 0.0827 | [51] 0.113 | [52] 0.0963 | [53] 0.0831 | S. cerevisiae deletion strains, locus YNL298W, strain CLA4 (second series), hits give low values 0.0744 | [54] 0.106 | S. cerevisiae deletion strains, locus YNL322C, strain KRE1, hits give low values 0.238 | S. cerevisiae deletion strains, locus YNR030W, strain Alg12, hits give low values 0.0788 | [55] 0.0843 | [56] 0.0965 | [57] 0.0882 | [58] 0.112 | [59] 0.109 | [60] 0.0876 | [61] 0.0965 | S. cerevisiae deletion strains, locus YPL055C, strain LGE1, hits give low values 0.254 | [62] 0.0949 | [63] 0.0984 | [64] 0.0842 | S. cerevisiae deletion strains, locus YPL241C, strain CIN2, hits give low values 0.106 | [65] 0.133 | [66] 0.0831 | [67] 0.0863 | [68] 0.0864 | S. cerevisiae deletion strains, locus YPR135W, strain CTF4, hits give low values 0.212 | [69] 0.0961 | [70] 0.0894 | S. cerevisiae strains, strain wild type, hits give low values 0.0538
